# Source: PubChem BioAssay (NCI)
# Several values for one entry are separate records, joined by “and”; a condition that tells them apart may be missing. Identical values can stand only once. About 83,000 compounds went through this panel and 20% of them were active in at least one assay; those are over-represented in the sample as a whole.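 Note: values are percent growth. 100 is the growth of untreated cells, values between 100 and 0 indicate rising inhibition; between -100 and 0 indicates cell death.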 Where a structure was tested more than once in an assay, its records may differ in their call. Activity calls are given as the source filed them. The calls were made as follows: active = growth percent below 10; inactive = the rest.
# What was measured:
# Assay in all cases: NCI-60 one-dose screen, 48 h (100 = growth as untreated, 0 = no growth, -100 = all killed)
# Settings in all cases: 10 µM unless noted
# NCI-H23 lung = tested on: NCI-H23 lung
# NCI-H226 lung = tested on: NCI-H226 lung
# NCI-H322M lung = tested on: NCI-H322M lung
# HOP-62 NSCLC = tested on: HOP-62 NSCLC
# NCI-H460 lung = tested on: NCI-H460 lung
# HOP-92 NSCLC = tested on: HOP-92 NSCLC
# NCI-H522 lung = tested on: NCI-H522 lung
# A549/ATCC NSCLC = tested on: A549/ATCC NSCLC
# 786-0 renal = tested on: 786-0 renal
# COLO 205 colon = tested on: COLO 205 colon
Structure (SMILES),growth (NCI-H23 lung),growth (NCI-H226 lung),growth (NCI-H322M lung),growth (HOP-62 NSCLC),growth (NCI-H460 lung),growth (HOP-92 NSCLC),growth (NCI-H522 lung),growth (A549/ATCC NSCLC),growth (786-0 renal),growth (COLO 205 colon)
O=[N+]([O-])c1ccc(N/N=C\c2cc(Br)ccc2O)nc1,20.7% (inactive) and 14.2% (inactive),91.4% (inactive) and 55.4% (inactive),24.2% (inactive) and 8.6% (active),12.2% (inactive) and 34.9% (inactive),2.22% (active) and 0.392% (active),37.9% (inactive),6.57% (active) and 7.63% (active),21.4% (inactive),25.6% (inactive) and 35% (inactive),22.9% (inactive) and 43.4% (inactive)
CCOC(=O)c1c(C)oc(C)c(C(=O)OCC)c1=O,91.8% (inactive) and 96% (inactive),95.9% (inactive) and 104% (inactive),99.7% (inactive) and 107% (inactive),99.9% (inactive) and 96.7% (inactive),108% (inactive) and 104% (inactive),98.3% (inactive) and 73.8% (inactive),109% (inactive) and 94.9% (inactive),104% (inactive) and 106% (inactive),98.8% (inactive) and 104% (inactive),117% (inactive)
OCCN1CCN(CCCN2c3ccccc3Sc3ccc(Cl)cc32)CC1,66.4% (inactive) and 80.2% (inactive),96% (inactive) and 110% (inactive),64.2% (inactive) and 77.5% (inactive),61.4% (inactive) and 93.4% (inactive),64.3% (inactive) and 85.1% (inactive),-2.25% (active),40.5% (inactive) and 57.5% (inactive),69.8% (inactive) and 93.3% (inactive),53.3% (inactive) and 71.3% (inactive),-70.1% (active) and 73.3% (inactive)
COc1ccc(-c2cn[nH]c2-c2cc(OC)c(OC)c(OC)c2)cc1N,22.5% (inactive) and 28.3% (inactive),69.4% (inactive) and 50.2% (inactive),45.3% (inactive) and 36.2% (inactive),52.2% (inactive) and 35.6% (inactive),4.87% (active) and 8.68% (active),53.9% (inactive) and 22.5% (inactive),0.102% (active) and 3.18% (active),12.4% (inactive) and 23% (inactive),18.1% (inactive) and 25.6% (inactive),-55.7% (active) and -53.2% (active)
OC1CCC(Oc2cccc3cnc(Nc4ccc5nc[nH]c5c4)nc23)CC1 (stereo not given),-21.5% (active) and 25.5% (inactive),9.66% (active) and 31.6% (inactive),12.2% (inactive) and 50.6% (inactive),-24.5% (active) and 5.23% (active),4.89% (active) and 25.8% (inactive),14.2% (inactive) and 40.3% (inactive),-21.9% (active) and 54% (inactive),-9.62% (active) and 28.9% (inactive),15.5% (inactive) and 38.8% (inactive),-30.1% (active) and 34.8% (inactive)
CC(=O)c1ccccc1O,103% (inactive) and 97.7% (inactive),102% (inactive) and 81.7% (inactive) and 104% (inactive),98.4% (inactive) and 89.7% (inactive) and 98.2% (inactive),101% (inactive) and 87.7% (inactive) and 103% (inactive),105% (inactive) and 107% (inactive) and 103% (inactive),83.7% (inactive) and 103% (inactive),108% (inactive) and 88.4% (inactive) and 111% (inactive),104% (inactive) and 81.9% (inactive) and 96.2% (inactive),104% (inactive) and 103% (inactive) and 101% (inactive),131% (inactive) and 106% (inactive) and 118% (inactive)
CN(C)CCCN1c2ccccc2Sc2ccc(Cl)cc21,90.4% (inactive) and 112% (inactive) and 111% (inactive),106% (inactive) and 97.5% (inactive) and 92.1% (inactive),77.4% (inactive) and 105% (inactive) and 71% (inactive),77.1% (inactive) and 107% (inactive) and 95.2% (inactive),101% (inactive) and 105% (inactive) and 100% (inactive),47.1% (inactive) and 99.2% (inactive),72.3% (inactive) and 97.6% (inactive),103% (inactive) and 94.4% (inactive),68% (inactive) and 106% (inactive) and 81.9% (inactive),50.5% (inactive) and 102% (inactive) and 67.9% (inactive)
C/C(=N\NC(=O)c1ccncc1)c1ccccc1O,42.5% (inactive) and 30.4% (inactive),54.5% (inactive) and 58.8% (inactive),30.3% (inactive) and 20.7% (inactive),34.3% (inactive) and 33.7% (inactive),19.3% (inactive) and 14% (inactive),44.5% (inactive) and 36.7% (inactive),8.84% (active),36.4% (inactive) and 40% (inactive),31.4% (inactive) and 22.6% (inactive),13.9% (inactive) and 8.85% (active)
O=C(N/N=C/c1ccccc1)N/N=C/c1ccccc1,118% (inactive) and 101% (inactive),106% (inactive) and 78.9% (inactive),103% (inactive) and 116% (inactive),104% (inactive) and 117% (inactive),118% (inactive) and 95.1% (inactive),100% (inactive) and 90.3% (inactive),99.5% (inactive) and 106% (inactive),102% (inactive) and 104% (inactive),118% (inactive) and 116% (inactive),109% (inactive) and 129% (inactive)
O=S(=O)(Nc1ccccc1)C1CCCCC1,98.6% (inactive) and 96.6% (inactive),106% (inactive) and 103% (inactive),103% (inactive) and 116% (inactive),107% (inactive) and 101% (inactive),112% (inactive) and 118% (inactive),113% (inactive) and 108% (inactive),84.5% (inactive) and 94.1% (inactive),98.7% (inactive) and 108% (inactive),105% (inactive) and 110% (inactive),102% (inactive) and 122% (inactive)
Cc1cc(O)c(C(C)C)cc1N,97.5% (inactive) and 92.7% (inactive),108% (inactive) and 93.1% (inactive),122% (inactive) and 102% (inactive),90% (inactive) and 109% (inactive),121% (inactive) and 103% (inactive),100% (inactive),82.5% (inactive) and 86.9% (inactive),109% (inactive) and 110% (inactive),97.2% (inactive) and 105% (inactive),130% (inactive) and 126% (inactive)
O=C(Nc1cccc(-n2ccc3c(NC(=O)c4ccccc4)nccc32)c1)c1ccc(Cl)c(C(F)(F)F)c1,-9.83% (active) and 72.4% (inactive),34.5% (inactive) and 75.3% (inactive),22.6% (inactive) and 79.3% (inactive),-50.5% (active) and 67.7% (inactive),-51.4% (active) and 12.8% (inactive),-13.5% (active),82.8% (inactive),36.8% (inactive),-74.9% (active) and 48% (inactive),-49.7% (active) and 55.7% (inactive)
CC(C)Cc1ccc(C(C)C(=O)NCc2ccc(Cn3c(=O)sn(CCCI)c3=O)cc2)cc1 (stereo not given),92% (inactive) and -78.3% (active),83.8% (inactive) and 4.03% (active),98.2% (inactive) and 59.4% (inactive),-56.2% (active),99.6% (inactive) and 3.28% (active),73.6% (inactive) and -67.5% (active),69% (inactive) and -55.6% (active),95.4% (inactive) and -54.7% (active),94.3% (inactive) and -88.9% (active),-62.4% (active)
Clc1ccc(SSc2ccc(Cl)cc2)cc1,94.1% (inactive) and 85.5% (inactive),104% (inactive) and 79.5% (inactive),95.6% (inactive) and 108% (inactive),102% (inactive) and 98% (inactive),98.1% (inactive) and 79.5% (inactive),76% (inactive) and 74.2% (inactive),87.9% (inactive) and 81.8% (inactive),95.9% (inactive) and 46.9% (inactive),96.5% (inactive) and 66.8% (inactive),99.6% (inactive) and 113% (inactive)
